A short description of assay [1]: Stat Signaling Pathway (AID 446; active = well fitted curve in either direction with a large enough effect, not every such curve was filed as active;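 note: ME-180 cervical cancer cells given 40 pM IL-6 alongside compound; SIE-controlled beta-lactamase reporter measured as 460/530 nm FRET emission ratio; % is set by controls: 0 for no effect and ±100 for the full control effect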). The procedure, abridged: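 Normalization used AC90 stimulation (300 pM IL-6) and AC90 inhibition (125 nM pan-JAK inhibitor at 40 pM IL-6). The underlying signal is SIE-driven beta-lactamase in ME-180 cells after 5 h IL-6 exposure with compound.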
In assay [2] the target is Glucocorticoid receptor (Homo sapiens) (UniProt P04150). The assay can be described thus: GR-GFP Redistribution (AID 450;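 active = compounds whose dose series gives a full or clear partial fitted curve of increased nuclear translocation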; note: potency is the fitted concentration of half-maximal effect). The conditions noted are these: U2OS GR-GFP nuclear translocation, laser cytometry, 2 h.
Assay [3] has the same target. The experiment in a line: GR-EFC Redistribution (AID 451; calls by dose curve; note: potency is the fitted concentration of half-maximal effect). As to conditions: CHO-K1 GR-EFC translocation, beta-gal luminescence, 2 h. In outline:
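CHO-K1 cells stably expressing nuclear-localized β-gal enzyme acceptor and GR fused C-terminally to the enzyme donor fragment; ligand-driven nuclear translocation restores β-gal by complementation. Compounds titrated up to 46 uM final, 2 h at 37 °C; luminescence read.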

Assay [4] addresses Mitogen-activated protein kinase 10 (Mus musculus) (UniProt Q61831). The assay can be described thus: JNK3 AlphaScreen Assay (AID 530; active = well fitted curve in either direction with a large enough effect, not every such curve was filed as active;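 note: kinase came from lysate of stimulated human HepG2 cells; signal reports phosphorylation of biotinylated GST-cJun 1-79 at Ser73 with 10 µM ATP; % is set by controls: 0 for no effect and ±100 for the full control effect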). The procedure, abridged:
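Biotinylated GST-cJun(1-79) served as substrate for JNK3 in HepG2 lysates stimulated with IL-1beta and TNF-alpha. ATP was 10 uM final, pH 7.6. Ser73 phosphorylation was quantified by AlphaScreen (680 nm excitation).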

The target of assay [5] is 3',5'-cyclic-AMP phosphodiesterase 4B (Homo sapiens) (UniProt Q07343). The experiment in a line: qHTS Assay for Inhibitors of PDE-IV (AID 607; active = well fitted activation curve with a large enough effect in the main read-out, with a control signal flat, not every such curve was filed as active; note: % of control where 0% means no effect). In outline: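 HEK293 ACTOne cells with CNG channel (1000/well), endogenous PDE4; membrane potential dye, compounds up to 22.9 uM final. Fluorescence Ex 535/Em 590; RO 20-1724 (100 uM final) as reference.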
The target in assay [6] is Guanine nucleotide-binding protein G(i) subunit alpha-1 (Homo sapiens) (UniProt P63096). The experiment in a line: qHTS Assay for Inhibitors of RGS12 GoLoco Motif Activity (Green Fluorophore) (AID 879).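 Note: 0% = labeled peptide with Gαi1 and full inhibition = labeled peptide alone without protein; negative values mean loss of peptide binding seen as reduced polarization.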 The procedure, abridged: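 A drop in FITC polarization marked displacement of the FITC-tagged RGS12 GoLoco peptide (10 nM) from Gαi1 (50 nM). Compounds were incubated 10 min at room temperature in Tris pH 7.5 buffer containing 150 mM NaCl, 0.1 mM GDP and 0.05% NP40; unlabeled peptide titration served as control.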

In assay [7] the target is Cytochrome P450 3A4 (Homo sapiens) (UniProt P08684). The assay can be described thus: qHTS Assay for Activators of Cytochrome P450 3A4 (AID 885). Note: nearly all actives have a fitted effect of over 65% in size. In outline:
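Human CYP3A4 dealkylates Luciferin-PPXE to luciferin, which luciferase detection converts to light. Substrate was at its KM (25uM), buffer 200mM KPO4, reaction 60 min at RT.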

Assay [8] deals with Pyruvate kinase (Leishmania mexicana) (UniProt Q27686). The assay can be described thus: qHTS Validation Assay for Inhibitors of Leishmania Mexicana Pyruvate Kinase (AID 945).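 Note: 0% = DMSO only neutral control wells.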 The procedure, abridged:
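LmPYK E451W 0.2 nM; 0.5 mM PEP, 0.1 mM ADP, 7 mM MgCl2, 50 mM KCl, imidazole pH 7.2, 0.01% Tween 20, 0.05% BSA; 1 h RT; PKLight luminescence; DMSO-normalized.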

In assay [9] the target is Alpha-galactosidase (Coffea arabica) (UniProt Q42656). The assay can be described thus: Counterscreen for Glucocerebrosidase Inhibitors: qHTS Assay for Coffee Bean alpha-Galactosidase at pH 4.5 (AID 957).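 Note: plate controls were enzyme alone for no effect and no enzyme for full effect.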 In outline: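 Quantitative HTS of compounds (0.7 nM to 77 uM) against coffee bean alpha-galactosidase at pH 4.5, measuring 4-methylumbelliferone fluorescence released from 80 uM substrate.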

Assay [10] deals with Alpha-galactosidase A (Homo sapiens) (UniProt P06280). The experiment in a line: Counterscreen for Glucocerebrosidase Inhibitors: qHTS Assay for Human alpha-Galactosidase at pH 4.5 (AID 992). Note: 0% is about no effect. In outline:
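Steps: enzyme (2 nM final), then compound across 0.7 nM to 77 uM, then 80 uM fluorogenic galactopyranoside substrate; incubate 20 min at room temperature; quench at pH 10; measure fluorescence at 365/440 nm.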

In assay [11] the test system is Zika virus NS2B-NS3 protease. The experiment in a line: Primary screen GU AMC qHTS for Zika virus inhibitors (AID 1347154).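 For activity change, negative = inhibition: 0% = no-inhibitor control and -100% = no-enzyme control.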 Note: nearly all actives have a fitted effect of over 70% in size. Note: potency is the fitted concentration of half-maximal effect. The procedure, abridged: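 Unlinked Zika NS2B hydrophilic domain/NS3 protease domain noncovalent complex (25 nM final) in 10 mM Tris-HCl pH 8.0, 0.01% Tween 20, with AMC peptide substrate. Fluorescence (ex 340, em 450 nm) change over 15 min, room temperature; percent inhibition fitted to 4-parameter Hill equation.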

A short description of assay [12]: Primary qHTS for small molecule stabilizers of the endoplasmic reticulum resident proteome: Secreted ER Calcium Modulated Protein (SERCaMP) assay (AID 1508630). Note: % is set by controls: 0 for no effect and ±100 for the full control effect. In outline:
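The SH-SY5Y reporter protocol was run at 3 concentrations up to 38.3 uM (primary) or 11 concentrations (follow-up): 16 h compound, 100 nM thapsigargin for 4 h, then extracellular luciferase luminescence.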

The nature of assay [13]: qHTS Assay for Lipid Storage Modulators (AID 1519; calls by dose curve). As to conditions: Drosophila S3 cells, BODIPY lipid droplet/cell ratio, laser cytometry, cells loaded with oleic acid; for activity change, negative = inhibition: at 57.5 µM (top of the series). The procedure, abridged:
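Cells seeded at 5,000 per well were treated with compounds over a concentration series and loaded with oleic acid (400 uM, as added). Lipid droplet fluorescence (488 nm excitation, 500-530 nm channel) was read by laser-scanning cytometry and normalized to 20 uM Triacsin C.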

Assay [14] concerns the target Ubiquitin carboxyl-terminal hydrolase 1 (Homo sapiens) (UniProt O94782). The experiment in a line: Inhibitors of USP1/UAF1: Pilot qHTS (AID 504865).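 Note: rhodamine fluorescence freed from ubiquitin-rhodamine substrate followed over time; top concentration of the series differs between compounds; % is set by controls: 0 for no effect and ±100 for the full control effect; nearly all actives have a fitted effect of over 35% in size.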 In outline: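 Deubiquitinase activity followed as kinetic rhodamine fluorescence release from 150 nM Ub-Rho. 1 nM USP1/UAF1 with compound, after 15 min room-temperature preincubation, in HEPES pH 7.8 buffer containing TCEP, EDTA, BSA and Tween-20.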

The target in assay [15] is DNA dC->dU-editing enzyme APOBEC-3G (Homo sapiens) (UniProt Q9HC16). The experiment in a line: qHTS for inhibitors of Vif-A3G interactions: Validation (AID 588379). Note: 0% is about no effect. In outline:
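Yellow fluorescence (Ex 488, Em 500-530) of Vif-coexpressing HeLa A3G-eYFP cells, scanned by Acumen cytometer, reports blocked A3G degradation. Cells plated at 700/well overnight at 37 deg C before compound addition, then a further overnight compound incubation at 37 deg C.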

For assay [16], the target named is Cytochrome P450 1A2 (Homo sapiens) (UniProt P05177). The assay can be described thus: p450-cyp1a2 (AID 410; calls by dose curve). In outline:
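Read-out is luminescence from luciferin produced by CYP1A2 demethylation of Luciferin-ME (100uM, at Km). Detection reagent stopped the 60 min NADPH-dependent reaction; signals were normalized to 57 uM furafylline.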

The nature of assay [17]: AP1 Signaling Pathway (AID 357; active = well fitted curve in either direction with a large enough effect, not every such curve was filed as active;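 note: ME-180 reporter cells stimulated with EGF at its EC50 level; % is set by controls: 0 for no effect and ±100 for the full control effect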). The procedure, abridged: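 Titration-series screen for positive or negative modulators of EC50 EGF-induced signaling in ME-180 cells carrying an AP-1-driven beta-lactamase reporter. After 5 hours at 37 degrees Celsius, CCF4 460nm/530nm emission ratio gave %Activity; AC50 values derived.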
A short description of assay [18]: NFAT Signaling Pathway (AID 444; active = well fitted curve in either direction with a large enough effect, not every such curve was filed as active). As to conditions: Jurkat NFAT-bla M1, carbachol, beta-lactamase ratio, 5 h; at 38 µM (top of the series). The procedure, abridged:
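Jurkat cells carrying an NFAT-driven β-lactamase reporter and co-transfected muscarinic M1 receptor were treated with compound plus carbachol (1 uM final, an EC50 level) for 5 h at 37 °C. CCF4 loading followed for 1 h at RT; 460/530 nm ratio gave %activity.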

Setting [19] is: measured here: cell count channel max response.
[20] abbreviates: measured here: lipid channel max response.

Each structure is given as a SMILES string. Results filed as inconclusive are left out. Activity calls are given as the source filed them. Unless noted, calls come from the whole dose curve; as a rule, active = well fitted curve in the direction sought with a large enough effect; inconclusive = small, poorly fitted or top-dose-only effect, or another doubt; inactive = no such curve, though single readings can be large; an effect the other way counts as inactive or inconclusive.

Sequence of 3',5'-cyclic-AMP phosphodiesterase 4B (Homo sapiens) (Q07343 whole entry, looked up): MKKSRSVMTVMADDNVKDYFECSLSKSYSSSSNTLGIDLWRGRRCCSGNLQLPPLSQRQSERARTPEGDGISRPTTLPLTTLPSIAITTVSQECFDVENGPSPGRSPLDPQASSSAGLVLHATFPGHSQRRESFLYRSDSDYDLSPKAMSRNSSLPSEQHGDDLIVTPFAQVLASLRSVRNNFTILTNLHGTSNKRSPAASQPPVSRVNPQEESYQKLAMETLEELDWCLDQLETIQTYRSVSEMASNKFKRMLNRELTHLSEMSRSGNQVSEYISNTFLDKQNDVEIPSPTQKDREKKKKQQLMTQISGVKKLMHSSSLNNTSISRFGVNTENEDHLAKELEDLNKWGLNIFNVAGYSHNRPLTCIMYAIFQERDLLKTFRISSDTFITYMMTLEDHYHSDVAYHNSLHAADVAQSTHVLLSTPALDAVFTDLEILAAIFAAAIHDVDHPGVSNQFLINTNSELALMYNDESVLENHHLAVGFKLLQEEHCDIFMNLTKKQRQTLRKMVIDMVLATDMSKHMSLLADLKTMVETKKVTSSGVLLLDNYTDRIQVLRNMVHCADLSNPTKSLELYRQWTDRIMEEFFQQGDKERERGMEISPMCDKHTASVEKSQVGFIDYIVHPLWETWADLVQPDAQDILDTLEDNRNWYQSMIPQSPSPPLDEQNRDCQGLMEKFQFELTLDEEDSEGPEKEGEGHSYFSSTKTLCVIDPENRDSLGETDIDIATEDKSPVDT
Sequence of Glucocorticoid receptor (Homo sapiens) (P04150 whole entry, looked up): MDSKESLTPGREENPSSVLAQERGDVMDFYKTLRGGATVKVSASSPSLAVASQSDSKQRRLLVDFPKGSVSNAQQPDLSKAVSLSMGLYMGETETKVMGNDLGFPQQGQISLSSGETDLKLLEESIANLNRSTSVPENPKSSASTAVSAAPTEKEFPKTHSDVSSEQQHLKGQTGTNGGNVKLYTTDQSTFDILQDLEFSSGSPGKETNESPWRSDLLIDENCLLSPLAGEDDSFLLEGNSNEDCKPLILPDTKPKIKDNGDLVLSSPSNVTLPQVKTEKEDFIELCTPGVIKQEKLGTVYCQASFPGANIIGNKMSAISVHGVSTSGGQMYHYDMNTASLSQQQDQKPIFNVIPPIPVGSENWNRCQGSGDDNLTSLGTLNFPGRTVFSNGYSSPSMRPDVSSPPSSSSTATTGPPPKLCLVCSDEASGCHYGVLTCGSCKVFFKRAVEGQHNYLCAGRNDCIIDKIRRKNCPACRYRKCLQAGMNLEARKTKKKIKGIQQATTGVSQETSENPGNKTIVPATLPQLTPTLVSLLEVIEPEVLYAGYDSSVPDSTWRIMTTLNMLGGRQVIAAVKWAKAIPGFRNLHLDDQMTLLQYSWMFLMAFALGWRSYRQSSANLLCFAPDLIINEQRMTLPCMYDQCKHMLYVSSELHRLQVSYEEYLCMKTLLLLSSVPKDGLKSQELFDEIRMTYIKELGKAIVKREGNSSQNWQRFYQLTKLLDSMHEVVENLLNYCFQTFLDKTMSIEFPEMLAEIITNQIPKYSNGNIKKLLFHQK
Sequence of DNA dC->dU-editing enzyme APOBEC-3G (Homo sapiens) (Q9HC16 whole entry, looked up): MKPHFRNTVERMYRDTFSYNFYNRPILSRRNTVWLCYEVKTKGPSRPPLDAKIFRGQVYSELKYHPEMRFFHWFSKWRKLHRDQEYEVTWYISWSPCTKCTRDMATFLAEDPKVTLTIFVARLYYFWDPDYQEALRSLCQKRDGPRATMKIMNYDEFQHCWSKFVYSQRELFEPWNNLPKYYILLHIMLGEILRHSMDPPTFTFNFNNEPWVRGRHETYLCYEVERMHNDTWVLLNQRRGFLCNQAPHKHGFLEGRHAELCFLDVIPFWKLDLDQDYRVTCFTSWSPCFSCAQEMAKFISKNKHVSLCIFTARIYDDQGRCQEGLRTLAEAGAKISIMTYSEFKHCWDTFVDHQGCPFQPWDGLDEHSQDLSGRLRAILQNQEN
Sequence of Ubiquitin carboxyl-terminal hydrolase 1 (Homo sapiens) (O94782 whole entry, looked up): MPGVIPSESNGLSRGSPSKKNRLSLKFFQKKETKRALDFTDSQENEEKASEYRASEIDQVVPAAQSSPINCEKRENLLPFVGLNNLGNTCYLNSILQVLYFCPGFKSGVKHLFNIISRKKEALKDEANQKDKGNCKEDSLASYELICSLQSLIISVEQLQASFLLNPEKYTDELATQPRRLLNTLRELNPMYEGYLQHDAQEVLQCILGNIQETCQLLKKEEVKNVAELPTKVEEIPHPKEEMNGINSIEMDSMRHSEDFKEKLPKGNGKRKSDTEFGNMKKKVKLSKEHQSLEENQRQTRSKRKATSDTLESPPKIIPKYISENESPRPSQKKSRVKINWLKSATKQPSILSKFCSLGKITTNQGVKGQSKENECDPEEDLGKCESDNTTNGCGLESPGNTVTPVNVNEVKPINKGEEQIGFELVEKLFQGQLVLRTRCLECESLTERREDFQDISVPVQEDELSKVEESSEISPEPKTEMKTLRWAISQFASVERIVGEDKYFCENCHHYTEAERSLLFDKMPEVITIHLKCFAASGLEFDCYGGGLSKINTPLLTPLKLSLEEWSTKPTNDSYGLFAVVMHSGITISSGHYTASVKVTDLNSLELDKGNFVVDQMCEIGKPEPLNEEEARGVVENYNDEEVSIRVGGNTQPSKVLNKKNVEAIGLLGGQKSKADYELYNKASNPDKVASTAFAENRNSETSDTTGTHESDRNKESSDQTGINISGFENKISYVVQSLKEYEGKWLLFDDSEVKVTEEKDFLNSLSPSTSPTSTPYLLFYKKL
Sequence of Guanine nucleotide-binding protein G(i) subunit alpha-1 (Homo sapiens) (P63096 whole entry, looked up): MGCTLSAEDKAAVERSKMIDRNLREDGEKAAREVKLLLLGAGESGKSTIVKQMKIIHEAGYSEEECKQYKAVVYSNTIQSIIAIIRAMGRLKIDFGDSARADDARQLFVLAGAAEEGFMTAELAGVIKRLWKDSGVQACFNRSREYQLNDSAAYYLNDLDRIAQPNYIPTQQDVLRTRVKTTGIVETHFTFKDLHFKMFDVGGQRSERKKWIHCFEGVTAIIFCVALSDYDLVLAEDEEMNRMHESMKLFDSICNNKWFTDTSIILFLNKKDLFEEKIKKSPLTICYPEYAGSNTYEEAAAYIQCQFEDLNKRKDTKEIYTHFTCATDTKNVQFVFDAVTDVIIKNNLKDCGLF
Sequence of Alpha-galactosidase (Coffea arabica) (Q42656 whole entry, looked up): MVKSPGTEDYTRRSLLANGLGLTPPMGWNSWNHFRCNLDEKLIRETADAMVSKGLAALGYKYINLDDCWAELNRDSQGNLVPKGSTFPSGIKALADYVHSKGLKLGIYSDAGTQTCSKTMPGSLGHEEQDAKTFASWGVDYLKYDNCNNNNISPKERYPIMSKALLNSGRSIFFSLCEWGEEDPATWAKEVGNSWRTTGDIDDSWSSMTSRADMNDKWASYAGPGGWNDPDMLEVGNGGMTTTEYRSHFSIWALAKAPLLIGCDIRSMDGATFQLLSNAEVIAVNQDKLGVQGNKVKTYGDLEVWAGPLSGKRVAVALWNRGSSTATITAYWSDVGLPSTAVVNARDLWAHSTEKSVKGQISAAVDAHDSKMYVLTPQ
Sequence of Alpha-galactosidase A (Homo sapiens) (P06280 whole entry, looked up): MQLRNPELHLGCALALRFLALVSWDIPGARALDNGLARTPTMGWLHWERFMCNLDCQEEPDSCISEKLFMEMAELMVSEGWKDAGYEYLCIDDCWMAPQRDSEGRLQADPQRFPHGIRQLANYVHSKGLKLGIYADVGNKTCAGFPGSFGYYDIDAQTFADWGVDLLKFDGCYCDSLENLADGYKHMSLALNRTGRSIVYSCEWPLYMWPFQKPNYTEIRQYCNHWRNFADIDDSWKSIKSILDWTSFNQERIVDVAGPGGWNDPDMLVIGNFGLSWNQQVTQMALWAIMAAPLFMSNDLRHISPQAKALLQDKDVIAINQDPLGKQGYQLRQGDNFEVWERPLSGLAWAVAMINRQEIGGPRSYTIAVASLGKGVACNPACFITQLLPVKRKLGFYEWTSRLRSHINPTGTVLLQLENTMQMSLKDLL
Sequence of Pyruvate kinase (Leishmania mexicana) (Q27686 2-499 E452W): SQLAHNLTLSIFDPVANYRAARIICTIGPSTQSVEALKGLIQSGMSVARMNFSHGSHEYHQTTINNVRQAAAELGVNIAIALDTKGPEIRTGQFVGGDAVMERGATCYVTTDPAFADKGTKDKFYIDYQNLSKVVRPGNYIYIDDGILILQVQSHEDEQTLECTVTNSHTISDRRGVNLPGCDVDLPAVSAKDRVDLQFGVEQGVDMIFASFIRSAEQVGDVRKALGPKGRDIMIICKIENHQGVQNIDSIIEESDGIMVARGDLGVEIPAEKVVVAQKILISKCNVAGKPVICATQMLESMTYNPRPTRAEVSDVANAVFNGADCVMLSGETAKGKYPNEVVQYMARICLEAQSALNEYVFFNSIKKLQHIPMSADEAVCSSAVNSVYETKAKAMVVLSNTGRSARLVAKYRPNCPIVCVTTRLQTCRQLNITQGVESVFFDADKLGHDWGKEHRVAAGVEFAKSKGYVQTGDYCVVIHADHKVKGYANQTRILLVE
Sequence of Cytochrome P450 1A2 (Homo sapiens) (P05177 whole entry, looked up): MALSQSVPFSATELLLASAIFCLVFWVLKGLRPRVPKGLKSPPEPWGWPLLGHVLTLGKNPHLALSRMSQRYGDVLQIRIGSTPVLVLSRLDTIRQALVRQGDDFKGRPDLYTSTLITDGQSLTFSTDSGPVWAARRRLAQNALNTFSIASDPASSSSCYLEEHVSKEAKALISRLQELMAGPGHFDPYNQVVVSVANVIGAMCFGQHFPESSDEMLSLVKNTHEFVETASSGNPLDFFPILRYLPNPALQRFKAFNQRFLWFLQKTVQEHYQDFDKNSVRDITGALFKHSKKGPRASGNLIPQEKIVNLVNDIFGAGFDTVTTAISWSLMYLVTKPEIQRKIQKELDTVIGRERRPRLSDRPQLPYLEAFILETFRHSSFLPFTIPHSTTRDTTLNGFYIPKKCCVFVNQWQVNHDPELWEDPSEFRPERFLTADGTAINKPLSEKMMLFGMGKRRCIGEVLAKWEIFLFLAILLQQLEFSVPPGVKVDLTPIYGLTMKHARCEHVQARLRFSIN

With `N#CC(C#N)=Cc1ccc([N+](=O)[O-])c(O)c1`, the result in assay [1], in assay [4], in [6], in [8], in assay [9] and in assay [10] was inactive. The Potency in [2] and in assay [3] was > 46 µM (inactive) throughout. Further, the Potency result in [5], in assay [7], in assay [11] and in [12] was “inactive” throughout.

With `Cc1ccc(C[N+](C)(C)C)o1`, the Potency in [2] and in assay [3] was > 46 µM (inactive) each time. Further, the activity change, negative = inhibition in assay [13] is 4.98% (inactive). Moreover, the max response in [13] (setting [19]) came to 20.9%; in [13] (setting [20]), 30.2%. In addition, the Potency entry in assay [14], in [15], in assay [11] and in assay [12] was “inactive” each time.

For `O=C(O)[C@@H]1C[C@H]2C[C@@H](CP(=O)(O)O)CC[C@H]2CN1`, the Potency in assay [2] and in assay [3] was > 46 µM (inactive) in each case. Further, in assay [13], the activity change, negative = inhibition is -1.59% (inactive). Also, the max response was -9.16% in assay [13] (setting [19]) and -11.2% in assay [13] (setting [20]). Besides, the Potency result in assay [15], in [11] and in [12] was “inactive” each time.

For the compound `O=C1CS[C@@H](c2ccccc2Cl)c2cc(Cl)ccc2N1`, the Potency in assay [2] and in [3] was > 46 µM (inactive) in each case. Moreover, the Potency entry in assay [15], in assay [11] and in assay [12] was “inactive” each time.

Take `NC[C@H](CS(=O)(=O)O)c1ccc(Cl)cc1`: the Potency result in assay [16], in [15], in assay [11] and in assay [12] was “inactive” throughout. Moreover, the Potency in assay [2] and in [3] was > 46 µM (inactive) in each case. Moreover, in assay [13], the activity change, negative = inhibition was 3.36% (inactive). The max response in assay [13] (setting [19]) is 7.7%; in [13] (setting [20]) it was 12%.

Regarding `O=C(O)/C=C\CO`, in assay [3], the Potency is > 46 µM (inactive). The compound was classed as inactive in assay [4]. Further, the Potency entry in assay [5], in assay [14], in assay [15], in [11] and in assay [12] was “inactive” each time. For the same compound, in assay [13], the activity change, negative = inhibition is 3.52% (inactive). In addition, the values for the max response in assay [13] (setting [19]) and in assay [13] (setting [20]) were -10.2% and -9.77%, respectively.

With `CCCN1C[C@H](C)N([C@H](c2ccc(C(=O)N(CC)CC)cc2)c2cccc(OC)c2)C[C@H]1C`, the Potency in assay [3] is > 46 µM (inactive). The compound was called inactive in assay [4]. Further, the Potency result in [5], in [14], in [15], in [11] and in assay [12] was “inactive” each time. Further, in assay [13], the activity change, negative = inhibition was 9.16% (inactive). For the same compound, the max response in [13] (setting [19]) came to 26.5%; in assay [13] (setting [20]), 30.1%.

Take `CN1CCc2cc(O)cc3c2C1Cc1ccc(O)c(O)c1-3` (configuration not stated): in assay [11], the Potency is 18.9 µM (active). The Potency result in assay [12] was “inactive”.

On to `N[C@H](CCP(=O)(O)O)C(=O)O`, for which the compound was called inactive in assay [17], in assay [1], in assay [4], in assay [6], in assay [8] and in assay [9]. The result in assay [10] was inactive. The activity change, negative = inhibition in assay [18] is 13.5% (inactive); in assay [13] it was 2.56% (inactive). Besides, the Potency in assay [2] and in assay [3] was > 46 µM (inactive) throughout. The Potency entry in assay [5], in [15], in [11] and in assay [12] was “inactive” throughout. Moreover, the max response worked out at 21.6% in assay [13] (setting [19]) and 21.4% in assay [13] (setting [20]).

The values are drawn from PubChem BioAssay (NCATS).
